# Data taken from PubChem BioAssay (NCATS).
# Unmarked numbers belong to inactive results. Inconclusive results are not listed. Active and inactive are the calls of the source. The call rests on the fitted dose curve; in most records, active means well fitted curve in the direction sought with a large enough effect; inconclusive means small, poorly fitted or top-dose-only effect, or another doubt; inactive means no such curve, though single readings can be large; an effect the other way counts as inactive or inconclusive. Positions of bridges follow the written chain, without caps; N, C: chain ends. Non-standard residues stand in square brackets, D forms with d. Residues, ends and D or L forms follow the SMILES beside them. ξ: configuration not given here. *: point of attachment. Octanoyl(6-Me) = CCC(C)CCCCC(=O)*; ξThr(3R) = C[C@@H](O)C(N)C(=O)O; dDab = NCC[C@@H](N)C(=O)O; Dab = NCC[C@H](N)C(=O)O
# Biological target: Glutathione peroxidase 1 (Homo sapiens) (UniProt P07203)
# Assay: Primary qHTS Assay for Inhibitors of Recombinant Selenoprotein Glutathione Peroxidase 1 (GPX1) (AID 1845191); further: nearly all actives have a fitted effect of over 65% in size; on activity, negative = inhibition: on the % scale 0 is the no-effect control and ±100 the full control effect
# Conditions: recombinant GPX1, GR-coupled NADPH fluorescence, 15 min; series mostly up to 48.8 µM; activity, negative = inhibition: at the top concentration
# Outline: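 GPX1 10 nM, GR 100 nM, GSH 1 mM, NADPH 0.5 mM, CHP 0.5 mM (final). 30-min cpd preincubation, RT. Ex340/Em450 read t=0, t=15 min.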
# Glutathione peroxidase 1 (Homo sapiens), sequence (P07203 whole entry, looked up): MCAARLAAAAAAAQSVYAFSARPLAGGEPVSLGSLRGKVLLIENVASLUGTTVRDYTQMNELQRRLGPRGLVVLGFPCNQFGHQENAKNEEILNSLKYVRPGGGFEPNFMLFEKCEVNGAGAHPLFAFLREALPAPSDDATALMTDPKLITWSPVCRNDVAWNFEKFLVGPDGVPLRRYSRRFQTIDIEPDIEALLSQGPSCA
Compound,Potency,"activity, negative = inhibition [%]",outcome
CN1C(C(=O)Nc2ccccn2)=C(O)c2sc(Cl)cc2S1(=O)=O,inactive,,
COc1ccc(C=Cc2cc(OC)c(OC)c(OC)c2)cc1NC(=O)[C@H](N)CO,,-5.15,
O=C(NC1CC1)c1cccc(-c2ccc3c(NC(=O)C4CC4)n[nH]c3c2)c1,,,inactive
CNC(=O)Nc1ccc(-c2nc(N3CC4CCC(C3)O4)c3cnn(C4CCC5(CC4)OCCO5)c3n2)cc1,,,inactive
Cc1noc(-c2ccc(CSCCC(=O)O)cc2)c1NC(=O)OC(C)c1ccccc1Cl (stereo unspecified),,,inactive
COc1ccc(Nc2nccc(NCCO)n2)cc1,,,inactive
C#CCC(Cc1cnc2nc(N)nc(N)c2n1)c1ccc(C(=O)N[C@@H](CCC(=O)O)C(=O)O)cc1 (stereo partly specified),,1.53,
C[C@@H]1CC[C@@]2(OC1)OC1CC3C4CC=C5CC(O)CCC5(C)C4CCC3(C)C1[C@@H]2C (stereo partly specified),,,inactive
C[C@@H](NCc1cc2ccccc2[nH]1)c1cccc2ccccc12,,,inactive
CCc1c(O)cc(O)c(C(=O)c2ccc(OCCN3CCOCC3)c(OC)c2)c1CC(=O)N(CCOC)CCOC,,-6.4,
Cc1ccc(-n2[nH]c(C)c(N=Nc3cccc(-c4cccc(C(=O)O)c4)c3O)c2=O)cc1C,inactive,,

# Biological target: Phospholipid hydroperoxide glutathione peroxidase GPX4 (Homo sapiens) (UniProt P36969)
# Assay: Primary qHTS Assay for Inhibitors of Recombinant Selenoprotein Glutathione Peroxidase 4 (GPX4) (AID 1845192); further: nearly all actives have a fitted effect of over 65% in size; further: potency means the concentration at half of the fitted maximal effect; on activity change, negative = inhibition: on the % scale 0 is the no-effect control and ±100 the full control effect
# Conditions: recombinant GPX4, GR-coupled NADPH fluorescence, 15 min; series mostly up to 50 µM; activity change, negative = inhibition: at the top concentration
# Outline: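 qHTS, GR-coupled: GPX4 200 nM + cpd 30 min RT → GSH 1 mM, NADPH 0.5 mM, GR 100 nM → CHP 0.5 mM start; fluor 340/450 at t0 and t15 min; no-enzyme wells as control.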
# Phospholipid hydroperoxide glutathione peroxidase GPX4 (Homo sapiens), sequence (P36969 whole entry, looked up): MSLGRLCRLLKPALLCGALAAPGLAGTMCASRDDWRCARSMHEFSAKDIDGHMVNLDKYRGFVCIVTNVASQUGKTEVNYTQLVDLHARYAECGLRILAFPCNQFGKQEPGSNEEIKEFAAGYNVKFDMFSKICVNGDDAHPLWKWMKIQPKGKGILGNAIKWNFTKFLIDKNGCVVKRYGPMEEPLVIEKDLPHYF
Compound,"activity change, negative = inhibition [%]",Potency,outcome
C[C@H](O)[C@@H]1C(=O)N2C(C(=O)O)=C(S[C@@H]3CN[C@H](CNS(N)(=O)=O)C3)[C@@H](C)[C@@H]12,-16.4,,
Cc1ccc2nc(NCCN)c3ncc(C)n3c2c1,,22.7 µM (active),
COc1cc(C(C)C)c(Oc2cnc(NC(CO)CO)nc2N)cc1I,-10.2,,
CCC(C)CCCCC(=O)N[C@@H](CCN)C(=O)NC(C(=O)N[C@H](CCN)C(=O)N[C@@H]1CCNC(=O)C([C@@H](C)O)NC(=O)[C@@H](CCN)NC(=O)[C@@H](CCN)NC(=O)[C@@H](CC(C)C)NC(=O)[C@H](Cc2ccccc2)NC(=O)[C@H](CCN)NC1=O)[C@@H](C)O (stereo partly drawn) ({Octanoyl(6-Me)}-[Dab][ξThr(3R)][dDab][dDab][Dab]F[dL][dDab][dDab][ξThr(3R)]; lactam 4-C),,,inactive
CC(C)n1cnc2c(NCCc3ccc(O)cc3)nc(-c3csc4ccccc34)nc21,-19.9,,

# Biological target: Luciferin 4-monooxygenase (Photinus pyralis) (UniProt P08659)
# Assay: Primary firefly luciferase (FLuc) qHTS assay for identification of artifact compounds. (AID 1845220); further: nearly all actives have a fitted effect of over 60% in size;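 on activity change, negative = inhibition: plate controls were DMSO vehicle for no effect and no enzyme for full effect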
# Conditions: purified firefly luciferase, luminescence, 5 min; series mostly up to 54.1 µM; activity change, negative = inhibition: at the top concentration
# Outline: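 In this counter-screen for luciferase artifacts, test compounds met substrate (10 uM each luciferin and ATP) before 10 nM enzyme started the reaction. Light output was measured 5 min later.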
Compound,"activity change, negative = inhibition [%]",outcome
CC(C)(N)c1ccc(-c2nc3ccccc3nc2-c2ccccc2)cc1,2.86,
C[C@H](O)[C@@H]1C(=O)N2C(C(=O)O)=C(S[C@@H]3CN[C@H](CNS(N)(=O)=O)C3)[C@@H](C)[C@@H]12,,inactive
COc1ccc(S(=O)(=O)Nc2cccnc2Nc2ccc(O)cc2)cc1,,inactive
CC(C)c1cc(C(C)C)c(CC(=O)NS(=O)(=O)Oc2c(C(C)C)cccc2C(C)C)c(C(C)C)c1,-1.78,
CCC[C@H]1C[C@H](C(=O)N[C@@H]([C@@H]2O[C@@H](SC)[C@@H](O)[C@@H](O)[C@@H]2O)[C@H](C)Cl)N(C)C1,-5.42,
CC(C)n1cnc2c(NCCc3ccc(O)cc3)nc(-c3csc4ccccc34)nc21,-6.14,

# Tested on: not listed separately
# Assay: Primary fluorescence-based thiol-reactive (MSTI) qHTS assay for identification of artifact compounds. (AID 1845221); further: nearly all actives have a fitted effect of over 65% in size; further: potency means the concentration at half of the fitted maximal effect;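 on activity change, negative = thiol reactive: thiol-reactive compounds lower the probe fluorescence signal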
# Conditions: MSTI thiol-reactivity probe, 1 h; series mostly up to 53.8 µM; activity change, negative = thiol reactive: at the top concentration
# Outline: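 First, 4 uM MSTI in 2% DMSO/PBS pH 7.4 was dispensed; next, compounds were added; then plates sat 1 h at room temperature without light. Finally, emission at 598 nm was recorded.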
Compound,"activity change, negative = thiol reactive [%]",Potency
CC(C)(N)c1ccc(-c2nc3ccccc3nc2-c2ccccc2)cc1,52.8,
COc1ccc(S(=O)(=O)Nc2cccnc2Nc2ccc(O)cc2)cc1,,4.23 µM (active)
CC(C)c1cc(C(C)C)c(CC(=O)NS(=O)(=O)Oc2c(C(C)C)cccc2C(C)C)c(C(C)C)c1,35.1,
CCC[C@H]1C[C@H](C(=O)N[C@@H]([C@@H]2O[C@@H](SC)[C@@H](O)[C@@H](O)[C@@H]2O)[C@H](C)Cl)N(C)C1,36.5,
CC(C)n1cnc2c(NCCc3ccc(O)cc3)nc(-c3csc4ccccc34)nc21,348,

# Tested on: Nanoluciferase (engineered Oplophorus gracilirostris luciferase)
# Assay: Primary Nanoluciferase (NLuc) qHTS assay for identification of artifact compounds. (AID 1845222);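 further: NLuc secreted into diluted conditioned medium of S16 cells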
# Conditions: NLuc-conditioned medium, Nano-Glo luminescence, 5 min; series mostly up to 54.1 µM; activity, negative = inhibition: at the top concentration
# Outline: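 Using secreted nanoluciferase in S16 culture medium (0.22 um filtered, 1:55 dilution), compounds were preincubated 15 min at RT. Signal was generated with Nano-Glo reagent (1:100) over 5 min.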
row,Compound,"activity, negative = inhibition [%]"
1,CC(C)(N)c1ccc(-c2nc3ccccc3nc2-c2ccccc2)cc1,3.73
2,C[C@H](O)[C@@H]1C(=O)N2C(C(=O)O)=C(S[C@@H]3CN[C@H](CNS(N)(=O)=O)C3)[C@@H](C)[C@@H]12,-1.91
3,COc1ccc(S(=O)(=O)Nc2cccnc2Nc2ccc(O)cc2)cc1,-6.04
4,CC(C)c1cc(C(C)C)c(CC(=O)NS(=O)(=O)Oc2c(C(C)C)cccc2C(C)C)c(C(C)C)c1,-13.6
